# About 79,000 compounds went through this panel and 15% of them were active in at least one assay; those are over-represented in the sample as a whole. A number with no mark means an inactive call. Activity calls are given as the source filed them. Cut-off read from the data, not from the text of the source: active = growth inhibition above about 70%; inactive = the rest.
# Assay: NCI Yeast Anticancer Drug Screen. Data for the rad18 strain (AID 177)
# Conditions: S. cerevisiae rad18 mutant growth inhibition, stronger effect = higher value
# Experimental: Growth inhibition of yeast strains with defined genetic alterations is measured as a screen for potential anti-cancer activity. Selected strains with alterations in DNA damage repair or cell cycle control were exposed to compounds and growth inhibition was measured relative to vehicle treated controls. The strain used in this assay is rad18
SMILES,growth inhibition (at 1.2 µM),growth inhibition (at 3.7 µM),growth inhibition (at 11.0 µM),growth inhibition (at 33.0 µM),growth inhibition (at 100.0 µM)
COc1ccccc1N=NC(C(=O)c1ccccc1)C(=O)c1ccccc1,-5%,10%,9%,96% (active),98% (active)
O=C1OC(=O)C2CCCC3CCCC1C32 (stereo not given),25%,67%,94% (active),94% (active),97% (active)
O=C(CC(=O)n1nc(-c2ccccc2)c(N=Nc2ccccc2C(=O)O)c1-c1ccccc1)Nc1ccc(Cl)cc1,-4%,-1%,3%,6%,43%
CCOC(=O)C1=C(C(=O)c2ccccc2)C(c2ccccc2[N+](=O)[O-])C(C(=O)c2ccccc2)=C(C(=O)OCC)N1,0%,1%,1%,7%,39%
CCc1ncnc2cc(OCC3CO3)c(OC)cc12 (stereo not given),73% (active),84% (active),92% (active),91% (active),93% (active)
C[S+](C)C1(c2ccccc2)C(=O)c2ccccc2C1=O,5%,9%,16%,36%,54%
OCC1OC(OCC(O)C(O)C(O)C(/C=N/Nc2ccccc2)=N/Nc2ccccc2)C(O)C(O)C1O (stereo not given),7%,25%,30%,39%,81% (active)
CN(C)Cc1cc(N=Nc2ccc(Cl)cc2)cc(CN(C)C)c1O,7%,8%,25%,15%,34%
